Mcl1 Noxa PPI: Mcl-1/Noxa interaction inhibition; TR-FRET Mcl-1/Noxa peptide binding, 2 h; inhibition, % at 21.7 µM; actives 1.5% (n = 220,000); AID 1022;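 active = compounds that cut the protein-peptide binding signal by more than 50% relative to plate controls in a single-dose test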;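 note: His-tagged Mcl-1 with rhodamine Noxa BH3 peptide and terbium anti-His antibody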
Target sequence (Q07820 whole entry, looked up): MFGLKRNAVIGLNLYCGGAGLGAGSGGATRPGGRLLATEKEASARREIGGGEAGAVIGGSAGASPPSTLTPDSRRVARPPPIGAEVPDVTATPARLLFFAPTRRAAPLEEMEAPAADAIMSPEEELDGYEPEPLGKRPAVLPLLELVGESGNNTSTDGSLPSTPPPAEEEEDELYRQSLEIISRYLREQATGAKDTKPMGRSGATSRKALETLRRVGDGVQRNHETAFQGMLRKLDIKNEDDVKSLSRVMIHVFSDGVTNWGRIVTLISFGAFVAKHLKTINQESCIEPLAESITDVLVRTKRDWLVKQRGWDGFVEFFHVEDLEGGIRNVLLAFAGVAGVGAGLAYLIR
Bim-Mcl-1: human Bim-Mcl-1 interaction inhibition; inhibition, % at 10 µM; actives 0.1% (n = 190,000); Q07820; Bead-based flow cytometry, Bim peptide-Mcl-1 binding; in the data active = inhibition above about 40%
Hck Nef HTS: human Hck-Nef kinase inhibition | Recombinant Hck-YEEI plus Nef, Z-Lyte FRET kinase assay | inhibition, % at 20 µM | actives 0.68% (n = 220,000);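 active = Hck-Nef kinase inhibition above about 50%, limit read from the data; inactive = inhibition below that limit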
Mcl1-Bid inh: Mcl-1/Bid interaction inhibition | actives 0.97% (n = 220,000) | TR-FRET Mcl-1/Bid-Dy647 peptide binding, 1536-well | Q07820 | inhibition, % at 21.7 µM;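 active = compounds that cut the binding signal by more than half at the single screening dose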;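 note: His-tagged Mcl-1 with europium anti-His antibody binding Bid BH3 peptide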
Pf gamet viab: inhibitors of late stage P. falciparum gametocyte viability | P. falciparum stage V gametocytes, ATP luminescence, 24 h | inhibition, % at 10.9 µM | actives 0.065% (n = 150,000);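 active = inhibition above the mean plus 3 SD of compounds within the control limits, set per campaign, cut at about 38% in these data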
14-3-3 Bad inh: disrupts binding of bovine 14-3-3 zeta to phospho-Bad peptide | TR-FRET 14-3-3zeta/Dy647-pBad peptide displacement, 1 h | actives 0.71% (n = 220,000) | inhibition, % at 21.7 µM | P63103;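 active = inhibition above about 70%, limit read from the data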
Target sequence (P63103 whole entry, looked up): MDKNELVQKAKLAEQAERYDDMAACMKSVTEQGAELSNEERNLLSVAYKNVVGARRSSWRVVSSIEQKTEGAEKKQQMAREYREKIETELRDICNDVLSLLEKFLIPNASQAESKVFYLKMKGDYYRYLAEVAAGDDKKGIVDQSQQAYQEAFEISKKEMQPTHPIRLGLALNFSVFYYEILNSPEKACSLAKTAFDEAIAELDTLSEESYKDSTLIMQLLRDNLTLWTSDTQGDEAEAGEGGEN
Hits are given with their value; – = inactive; · = no result given; [ ] = remark or other dose. Only some compounds are listed: those with a hit (about 2.9% of all), similar ones and a draw of the others.

SMILES	Mcl1 Noxa PPI	Bim-Mcl-1	Hck Nef HTS	Mcl1-Bid inh	Pf gamet viab	14-3-3 Bad inh
C/C(=N\NC(=O)COc1ccc(C(C)(C)C)cc1)c1ccc2c(c1)OCCO2	–	65	–	–	–	–
CCOc1cc(S(=O)(=O)Nc2ccccc2CC)ccc1Cl	56	–	–	–	–	–
CCc1nn2cc(C(=O)c3cc(C)ccc3O)cnc2c1-c1ccc(F)cc1	–	42	–	–	–	–
O=C(CCS(=O)(=O)c1ccc(Br)cc1)Nc1ccc2c(c1)OCO2	–	–	–	–	·	–
O=C(Oc1ccc([N+](=O)[O-])cc1)c1cccnc1	–	–	–	–	–	–
OC(CNC1CCCc2ccccc21)COc1ccc2ccccc2c1 (centres undefined)	–	–	–	52.3	–	–
COc1ccc(NC(=O)COC(=O)CCCc2c[nH]c3ccccc23)cc1	–	–	–	–	–	–
COc1ccc(C(=O)N=c2sc3ccccc3n2C)cc1	–	–	–	–	–	–
COC(=O)c1cc(O)cc(OC)c1Oc1cc(C)cc(O)c1C(=O)O	85	·	–	–	·	–
O=C(Cc1cccs1)N/N=C/C(Br)=C/c1ccccc1	–	–	–	–	–	–
C#CCOCCOCCOCCNc1nc(N2CCN(C(=O)[C@H](CCC(=O)O)n3cc(C(N)CC(C)C)nn3)CC2)nc(N2CCN(C(=O)[C@H](CCC(=O)O)n3cc(C(N)CC(C)C)nn3)CC2)n1 (some centres undefined)	–	–	–	67	·	–
O=C(NC1CCCc2ccccc21)c1ccc2c(c1)OCO2 (centres undefined)	–	–	–	–	–	–
O=C(Cc1cccs1)N/N=C/C=C/c1ccco1	70.3	–	–	–	·	–
COc1ccc2nc(NC(=O)c3ccc(-c4cccc([N+](=O)[O-])c4)o3)sc2c1	62	–	–	79	·	–
COCCN(C(=O)CNC(=O)c1cccs1)C(C(=O)NC(C)(C)C)c1ccccc1 (centres undefined)	–	–	–	–	–	–
Cc1ccccc1-n1nc2c(c1NC(=O)c1c(-c3ccccc3Cl)noc1C)CS(=O)(=O)C2	–	–	–	–	–	–
Cc1cc(-c2cccs2)c(C#N)c(=S)[nH]1	–	·	–	–	–	–
O=C1C(=Cc2ccc(Br)o2)C(=O)c2ccccc21	104.8	–	–	76.0	·	88.8[fluorescence artefact?]
CCCCCCCCNc1nc(Cl)nc(NCCN2CCOCC2)n1	–	–	–	–	–	–
CCOCCCn1c(=N)c(C(=O)NCCN2CCOCC2)cc2c(=O)n3cccc(C)c3nc21	–	–	133	–	·	–
Cc1ccc(NC(=O)c2cc(-c3ccc(C)o3)nc3ccccc23)cc1	–	–	–	–	·	–
C/C=C(\C)C(=O)Nc1cccc(C2=NOC3(C2)C[C@@H](C(N)=O)N(C(=O)c2ccccc2C(=O)c2ccccc2)C3)c1 (some centres undefined)	–	·	–	–	–	–
COc1ccc2nc(N3C(=O)/C(=C/c4ccccc4)NC3=S)sc2c1	64	–	–	–	–	–
C/C=C(/C)C(=O)Nc1cccc(C2=NOC3(C2)C[C@@H](C(N)=O)N(C(=O)CC(c2ccccc2)c2ccccc2)C3)c1 (some centres undefined)	–	·	–	–	–	–
CCOC(=O)CSc1nnc(SCCN2C(=O)c3ccccc3C2=O)s1	–	–	–	–	–	–
SMILES	Mcl1 Noxa PPI	Bim-Mcl-1	Hck Nef HTS	Mcl1-Bid inh	Pf gamet viab	14-3-3 Bad inh
Cc1ccccc1NCC(=O)N/N=C/C(Br)=C/c1ccccc1	–	–	–	90	·	–
COc1ccc(CNCc2cc(C)c(OC)cc2C)c(OC)c1	·	·	·	·	–	·
CC(C)(C)OC(=O)C1C(=O)CC(C)(O)C(C(=O)OC(C)(C)C)C1c1cccnc1 (centres undefined)	–	–	–	–	–	80.0
CCN(CC)CCN1C(=O)C(=O)/C(=C(/O)c2ccc(F)cc2)C1c1cccnc1 (centres undefined)	–	–	–	–	–	–
CCOC(=O)c1sc(/N=C/c2ccc(O)cc2O)cc1C	56.6	–	–	–	–	–
O=C1NN(c2ccc(Cl)c(Cl)c2)C(=O)/C1=C/c1cccc(OC(=O)c2cccs2)c1	96	–	–	90	·	–
O=C(Cc1coc2cc3c(cc12)CCC3)OCc1cc(=O)n2c(n1)sc1ccccc12	51.3	–	–	–	·	–
COc1cc2ccccc2cc1C(=O)NC(=S)Nc1cc(C(=O)O)ccc1C	–	–	–	–	–	–
Cc1ccc(Cl)cc1N1CCN(C(=O)COc2ccc3c(c2)CCC3)CC1	–	–	–	–	–	–
O=C(CSCc1c[nH]c(=O)[nH]c1=O)OCC(=O)c1ccc(Br)cc1	–	–	–	–	·	–
CCOC(=O)C1=C(C)NC2=C(C(=O)CC(C)(C)C2)C1c1coc2ccccc2c1=O (centres undefined)	–	–	–	–	·	–
C=CCn1c(SCC(=O)c2[nH]c(C)c(C(=O)OCC)c2C)nc2scc(-c3ccc(OC)c(OC)c3)c2c1=O	–	–	–	84.3	–	82.2
CC(=O)Nc1sc(N/N=C\c2ccccc2F)nc1-c1cccs1	62	–	–	–	–	–
CCNc1ccc(Br)cc(C(=O)/C=C/c2ccc(Cl)cc2Cl)c1=O	95.6	–	–	–	·	–
CCOCCCn1c(C)nc2c(c1=O)c1nc3ccccc3nc1n2CCC1=CCCCC1	–	–	–	65.9	·	–
CCOC(=O)c1sc2nc(NC(=O)C3CCCCC3)sc2c1C	–	–	–	–	·	–
CC(C)c1cc(=O)oc2c3c4c(cc12)CCCN4CCC3	–	–	52.0	–	·	–
Nc1ccc(N2CCCCC2)cc1N1CCCCC1	75.7	–	–	–	–	–
CCN(CC)c1ccc(NC(=O)c2cc3ccccc3o2)c(C)c1	50.7	–	–	–	–	–
COc1cccc2c(=O)c3ccoc3n(C)c12	–	–	–	–	·	–
N=C1CCC(=N)c2c1c(O)c1ccccc1c2O	76.3	·	–	–	·	–
CC(C)COC(=O)C1C(=O)CC(C)(O)C(C(=O)OCC(C)C)C1c1cccnc1 (centres undefined)	–	–	–	–	–	–
Cc1cc(C(=O)NC(=S)Nc2cccc(C(=O)O)c2C)ccc1[N+](=O)[O-]	–	–	–	–	–	–
N#CCCN(C(=O)CO/N=C/c1cccc([N+](=O)[O-])c1)c1ccccc1	–	–	–	–	–	–
C=CCn1c(O)c(C2=c3ccccc3=NC2=O)c2ccccc21	·	·	·	·	–	·

Assay outcomes: PubChem, several laboratories
